Our source for the growth values is PubChem BioAssay (NCI).

Structures are written as SMILES. This is part of a sample that, as a whole, favours compounds with a hit. Of some 83,000 tested, about 20% had one in any assay.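 96-well plates, one dose, 48 hours. Percent growth reported; active if below 10.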 Values without a mark were called inactive. Active and inactive are the calls of the source.

Test systems include RPMI-8226 leukemia; OVCAR-8 ovarian; OVCAR-5 ovarian; OVCAR-4 ovarian; SK-OV-3 ovarian; IGROV1 ovarian; OVCAR-3 ovarian; HS 578T breast; NCI/ADR-RES ovarian; T-47D breast; BT-549 breast; MDA-MB-435 melanoma; SW-620 colon; MCF7 breast; HCT-116 colon; KM12 colon; HCC-2998 colon.
What all share (test): NCI-60 one-dose screen, 48 h (100 = growth as untreated, 0 = no growth, -100 = all killed)
Holding throughout (details): 10 µM unless noted

As for `COc1ccc(C(=O)/C=C/c2cc3ccccc3[nH]c2=O)cc1`, the growth with RPMI-8226 leukemia was 15.3%; with OVCAR-8 ovarian, 20.4%; with OVCAR-5 ovarian it was 52.2%; with OVCAR-4 ovarian, 58.6%; in the assay with SK-OV-3 ovarian it was 53%; in the assay with IGROV1 ovarian, 50.5%. Moreover, the growth was -19% (active) in the assay on OVCAR-3 ovarian; 53.6% in the assay with HS 578T breast; -5.27% (active) in the assay with NCI/ADR-RES ovarian; 33.8% in the assay on T-47D breast; 21.3% in the assay with BT-549 breast; 29.9% in the assay with MDA-MB-435 melanoma. Further, the growth with SW-620 colon was -21% (active); in the assay with MCF7 breast, 15%; in the assay on HCT-116 colon, 8.02% (active); with KM12 colon, -32% (active).
For the compound `O=C1C(Cl)=C(Cl)C(=O)c2c1nc1n2CCCC1`, the growth in the assay on RPMI-8226 leukemia is 99.3%; in the assay with OVCAR-8 ovarian, 100%; in the assay with OVCAR-5 ovarian, 116%; in the assay on OVCAR-4 ovarian, 117%; in the assay with SK-OV-3 ovarian, 90.8%; with IGROV1 ovarian, 104%. The growth is 82.5% with OVCAR-3 ovarian; 105% in the assay on HS 578T breast; 93.5% in the assay on NCI/ADR-RES ovarian; 48.3% in the assay on T-47D breast; 95.5% in the assay with BT-549 breast; 115% in the assay with MDA-MB-435 melanoma. The growth in the assay with SW-620 colon was 81.6%; in the assay with MCF7 breast, 70%; in the assay on HCT-116 colon, 84.1%; in the assay with HCC-2998 colon, 52.5%; with KM12 colon it was 80.5%.
Take `CCCNc1nc(SC)nc(-c2cccc(N)c2)c1C#N`: the growth was 103% with RPMI-8226 leukemia; 99.1% in the assay with OVCAR-8 ovarian; 101% in the assay with OVCAR-5 ovarian; 92.4% in the assay with OVCAR-4 ovarian; 93.7% in the assay on SK-OV-3 ovarian; 92.2% with IGROV1 ovarian. Further, the growth with OVCAR-3 ovarian was 110%; with HS 578T breast it was 93.1%; in the assay with NCI/ADR-RES ovarian, 101%; with T-47D breast it was 86.2%; in the assay with BT-549 breast, 97.7%; with MDA-MB-435 melanoma it was 103%. Moreover, the growth in the assay with SW-620 colon was 98.7%; in the assay on MCF7 breast, 89.1%; in the assay with HCT-116 colon it was 96.3%; with HCC-2998 colon it was 108%; in the assay on KM12 colon, 101%.
Turning to `C=C1CCC2C3(C)COC(C)(C)OC3CCC2(C)C1C/C=C1/C(=O)OCC1OC(C)=O` (centres undefined), the growth is -42% (active) with RPMI-8226 leukemia; -5.77% (active) in the assay on OVCAR-8 ovarian; 38.3% in the assay with OVCAR-5 ovarian; 32.3% with OVCAR-4 ovarian; 97.4% in the assay on SK-OV-3 ovarian; 69.6% in the assay with IGROV1 ovarian. Besides, the growth is -9.88% (active) in the assay with OVCAR-3 ovarian; 12% in the assay with HS 578T breast; 51% in the assay with NCI/ADR-RES ovarian; 27.7% in the assay with T-47D breast; 52.9% in the assay with BT-549 breast; 27.1% in the assay with MDA-MB-435 melanoma. In addition, the growth is -38.8% (active) in the assay with SW-620 colon; 16.5% in the assay on MCF7 breast; -21.1% (active) with HCT-116 colon; 100% in the assay with HCC-2998 colon; 10.1% in the assay on KM12 colon.
Regarding `O=C(/C=C/c1ccc(Cl)cc1)c1ccc(O)c(CN2CCN(c3cc4c(cc3F)c(=O)c(C(=O)O)cn4C3CC3)CC2)c1`, the growth in the assay on RPMI-8226 leukemia was 16.5%; with OVCAR-8 ovarian, 27.4%; in the assay with OVCAR-5 ovarian, 77.5%; with OVCAR-4 ovarian it was 89.2%; in the assay on SK-OV-3 ovarian, 73.8%; in the assay on IGROV1 ovarian, 51.6%. The growth in the assay on OVCAR-3 ovarian was 73.9%; in the assay with HS 578T breast, 47%; in the assay with NCI/ADR-RES ovarian, 65.7%; in the assay on T-47D breast, 53.4%; in the assay on BT-549 breast, 46.3%; with MDA-MB-435 melanoma it was 52%. The growth is 47.8% in the assay on SW-620 colon; 45.6% in the assay with MCF7 breast; 12.6% in the assay on HCT-116 colon; 59.4% with HCC-2998 colon; 59.3% in the assay on KM12 colon.
With `CCOC(=O)C(CC)n1c(=O)c2cc(OC)c(OC)cc2c2cnc3[nH]ccc3c21` (centres undefined), the growth with RPMI-8226 leukemia is 70.1%; with OVCAR-8 ovarian, 80%; in the assay with OVCAR-5 ovarian it was 63.8%; with OVCAR-4 ovarian it was 93.3%; in the assay on SK-OV-3 ovarian, 58.5%; in the assay with IGROV1 ovarian it was 19.7%. Besides, the growth is 76.3% with OVCAR-3 ovarian; 41.7% in the assay on HS 578T breast; 73.3% in the assay with NCI/ADR-RES ovarian; 26.1% in the assay on T-47D breast; 47.6% with BT-549 breast; 88.2% with MDA-MB-435 melanoma. The growth in the assay on SW-620 colon was 79.9%; in the assay with MCF7 breast, 50.1%; in the assay on HCT-116 colon, 67.9%; with HCC-2998 colon, 83.4%; in the assay with KM12 colon, 26%.
`CCCCCCCCSC1=CC(=O)C(OC)=C(OC)C1=O`: the growth with RPMI-8226 leukemia is -24.5% (active); with OVCAR-8 ovarian, -9.18% (active); in the assay on OVCAR-5 ovarian it was 28%; in the assay on OVCAR-4 ovarian, 21.5%; in the assay on SK-OV-3 ovarian, 86.4%; in the assay with IGROV1 ovarian, 43.2%. Moreover, the growth in the assay with OVCAR-3 ovarian was -40.8% (active); in the assay with HS 578T breast, 63%; with NCI/ADR-RES ovarian, -27.1% (active); with T-47D breast, -76.6% (active); with BT-549 breast, 68.8%; in the assay with MDA-MB-435 melanoma it was 7.62% (active). Also, the growth with SW-620 colon was -60.5% (active); in the assay on MCF7 breast it was 13.1%; in the assay on HCT-116 colon, -49.9% (active); in the assay with KM12 colon, 29.5%.
With `O=C(CNC1C2CC3CC(C2)CC1C3)Sc1nnc2sc3ccccc3n12` (centres undefined), the growth in the assay on RPMI-8226 leukemia is 97.3%; in the assay on OVCAR-8 ovarian it was 106%; in the assay with OVCAR-5 ovarian, 100%; with OVCAR-4 ovarian, 87.6%; in the assay on SK-OV-3 ovarian it was 94.2%; in the assay with IGROV1 ovarian it was 104%. The growth was 98.2% in the assay with OVCAR-3 ovarian; 89.5% in the assay with HS 578T breast; 99.2% with NCI/ADR-RES ovarian; 87.2% in the assay on T-47D breast; 98% in the assay with BT-549 breast; 101% in the assay with MDA-MB-435 melanoma. Also, the growth is 94.8% in the assay with SW-620 colon; 88.7% in the assay on MCF7 breast; 93.6% with HCT-116 colon; 113% in the assay with HCC-2998 colon; 101% in the assay with KM12 colon.
